DAT uptake mod – human DAT dopamine uptake with cocaine, either direction; B-score at 10 µM; LLC-PK1 hDAT cells, [14C]-dopamine uptake with cocaine IC80; actives deviate in either direction; Q01959; AID 449768; hit rate 1.3% among 110,000;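 active = Z score or B-score, a plate-position-corrected score, falls beyond the plate's 99.7% confidence bounds, in either direction; inactive = both scores lie inside the 99.7% bounds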;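 also: scored against the spread of the other compound wells on the same plate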
EphB4 ephrin blk – blocks human EphB4 binding to ephrin-B2; AID 720; P54760; hit rate 0.15% among 97,000; EphB4 LBD / TNYL-RAW-Alexa532 peptide, fluorescence polarization; inhibition, % at 7 µM;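 active = inhibition above the screen-wide mean inhibition plus 3 SD, cut at about 15% in these data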;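 also: 0% = DMSO wells and 100% = excess unlabeled TNYL-RAW peptide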
D1 allo mod – D1 dopamine receptor (human) allosteric modulation; P21728; HEK293 D1, CRE-luciferase, dopamine EC30 potentiation; actives deviate in either direction; B-score at 10 µM; hit rate 5.9% among 58,000; AID 641;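 active = luminescence count or its row- and column-corrected plate score outside the 99.7% band of the plate's sample wells, on either side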
Target sequence (P21728 whole entry, looked up): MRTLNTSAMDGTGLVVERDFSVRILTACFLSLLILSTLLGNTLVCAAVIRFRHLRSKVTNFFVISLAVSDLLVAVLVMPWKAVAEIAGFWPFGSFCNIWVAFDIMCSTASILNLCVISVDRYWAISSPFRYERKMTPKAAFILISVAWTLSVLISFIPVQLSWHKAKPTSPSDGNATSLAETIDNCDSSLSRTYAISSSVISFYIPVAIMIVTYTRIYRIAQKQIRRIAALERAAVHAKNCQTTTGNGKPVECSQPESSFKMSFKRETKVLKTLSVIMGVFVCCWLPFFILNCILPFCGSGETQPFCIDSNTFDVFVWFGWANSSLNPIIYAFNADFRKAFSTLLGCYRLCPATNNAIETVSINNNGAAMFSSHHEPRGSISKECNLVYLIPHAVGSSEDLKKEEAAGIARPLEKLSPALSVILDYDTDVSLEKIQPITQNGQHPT
* marks the source's active call; other numbers are inactive results; · = no result given. The sample as a whole holds a higher share of hits than the screen did.

SMILES	DAT uptake mod	EphB4 ephrin blk	D1 allo mod
CN1CCN(S(=O)(=O)c2ccc(NC(=O)c3ccc(Br)o3)cc2)CC1	-0.0188	2.3	-0.567
COCCNC(=O)NC1(C(F)(F)F)Oc2ccc(Cl)cc2O1 (centres undefined)	-2.66	2.7	0.114
COC/C=C/C1=CC2=CC(=O)C(C)(OC(=O)c3cnc4ccccc4n3)C(=O)C2=CN1c1cccc(C#N)c1 (centres undefined)	0.225	·	·
CC(C)Oc1ccc(/C=N/NC(=O)C(CSCc2ccccc2)NC(=O)c2ccc([N+](=O)[O-])cc2)cc1 (centres undefined)	-6.05*	-5.3	·
O=S(=O)(Nc1ncn[nH]1)c1ccc(Cl)cc1	·	4.3	·
COCc1nc(-c2cc(Br)ccc2OC)no1	2.86*	-2.9	1.57
Nc1c(C(=O)N2CCCCC2)sc(=S)n1-c1ccccc1	2.66*	-3.9	0.181
CCOC(=O)N1CCN(C(=O)Cn2ccc3c(OC)cccc3c2=O)CC1	-0.143	·	·
Cc1cc(N2CCCC2=O)cc(C)c1S(=O)(=O)NCCOc1ccc(C(C)(C)C)cc1	-2.77*	4.7	·
CCOc1ccc(NC(=O)C(C)Sc2nnnn2C)cc1 (centres undefined)	-0.309	2.2	0.97
CC(C)(C)N1CC(COc2ccccc2)OC1=O (centres undefined)	-8.9*	-0.9	-0.818
CC1=Nn2c(nnc2-c2ccccc2F)SC1	-0.621	-4.8	0.729
COc1ccc(/C=C\C(=O)c2c(O)ccc3c(C)cc(=O)oc23)cc1OC	0.277	-1.3	·
c1ccc(OCc2nn3c(-c4ccccn4)nnc3s2)cc1	-9.39*	1.1	·
Cc1ccc(NC(=O)CS(=O)CC(=O)Nc2ccc3c(c2)OCO3)cc1Cl (centres undefined)	-7.55*	1.6	·
COc1cc(CN(C)Cc2ccccc2)cc(OC)c1O	-0.308	3.0	·
COc1cccc(N2CCN(c3ncnc4c3[nH]c3ccc(F)cc34)CC2C)c1 (centres undefined)	0.94	9.3	-5.25*
CC(=O)Nc1ccccc1Nc1cc(C#N)c(C#N)cc1[N+](=O)[O-]	-1.1	2.4	·
CCOc1ccccc1NC(=O)CN(c1ccc(C)cc1)S(=O)(=O)c1c(C)noc1C	1.6	-5.7	1.42
COc1ccc(-c2ccc(=O)n(CC(=O)Nc3nnc(C(C)C)s3)n2)cc1OC	-0.179	4.3	·
c1csc(-c2nc3ccccc3[nH]2)c1	-0.0181	-1.8	-0.661
O=C(O)C1=C[C@@H](c2ccc(Br)cc2)C[C@@H](OCCCCO)O1	0.624	·	·
CC1=C(C(=O)N2CCN(c3cc(C)ccc3C)CC2)C2(CCC(C)CC2)OC1=O (centres undefined)	0.393	·	·
O=C(NCCC1=CCCCC1)C(=O)NCc1ccccc1Cl	-0.911	2.7	·
CCN(CC)c1nc(OCCNC(=O)Nc2ccccc2)nc(N(CC)CC)n1	1.59	3.8	·
SMILES	DAT uptake mod	EphB4 ephrin blk	D1 allo mod
O=C(Cn1ncc2c3ccccc3n(Cc3ccc(F)cc3)c2c1=O)N1CCN(c2ncccn2)CC1	2.79*	-6.1	·
Cc1cccc(NC(=O)CSc2nc3ccccc3c3nc(CCc4c(C)n[nH]c4C)nn23)c1	3.81*	1.9	·
CC1CN(Cc2cc(=O)[nH]c(C(C)C)n2)CC(C)O1 (centres undefined)	-0.0169	-2.5	·
CC(=O)n1cc([C@H]2C=C(C(N)=O)O[C@@H](OCc3ccc(CO)cc3)C2)c2ccccc21	0.759	·	·
O=C(O)C1=C[C@H](c2ccc(F)cc2)C[C@H](OCCCCO)O1	-0.429	·	·
Cc1ccc(Nc2nc(-c3c(C)nc4ccccn34)cs2)cc1	·	1.9	·
COc1ccc(C2=Nn3c(nnc3-c3ccncc3)SC2)cc1	-0.17	-0.4	·
Cc1noc(C)c1-c1ccc2nc[nH]c(=O)c2c1	0.251	·	·
CCC1(C)Cc2ccccc2-c2nc(NCCO)[nH]c(=O)c21 (centres undefined)	-2.9*	-1.2	·
CC1CCC(NC(=O)c2ccc3nc[nH]c3c2)CC1 (centres undefined)	-1.15	2.1	·
CCn1nc(C(=O)OCC(=O)c2c[nH]c3ccccc23)c2ccccc2c1=O	-0.109	-5.4	-3.19*
COc1ccc(Br)cc1C1NC(=O)c2c(sc3c2CCN(C)C3)N1 (centres undefined)	·	·	-0.055
Cc1c(Cl)cccc1NC(=O)CCC(=O)NNC(=O)c1ccccc1Cl	-0.198	-9.2	·
CC(C)[C@H](CO)Nc1nc(Nc2ccc(Cl)c(C(=O)O)c2)c2ncn(C(C)C)c2n1	-0.418	·	·
CSc1oc(-c2ccco2)nc1S(=O)(=O)c1ccccc1	-1.55	5.9	·
COc1ccc(NC(=O)/C(Cl)=C(/Cl)S(=O)(=O)Cc2ccc(C)cc2)cn1	-0.609	-2.5	·
COc1cccc(C(=O)N2CCN(S(C)(=O)=O)CC2)c1	-0.635	2.2	·
CCCC(C)c1nnc(NC(=O)c2cc(C(=O)OC)cc([N+](=O)[O-])c2)s1 (centres undefined)	0.00299	0.1	·
Cc1ccccc1NC(=O)C(C)O/N=C/c1cccc([N+](=O)[O-])c1 (centres undefined)	0.423	-2.4	·
Cc1ccc(C(=O)COC(=O)C2CC(=O)N(c3nc(-c4ccccc4)cs3)C2)cc1 (centres undefined)	0.6	4.8	·
C=C1CCN([C@@H](Cc2ccccc2)C(=O)NCCC(C)C)S(=O)(=O)c2ccccc21	-0.0897	·	·
CN(C(=O)c1coc(=O)c2ccccc12)c1ccc(F)cc1	·	4.1	0.441
C=CCC(NCc1ccco1)c1ccc(OC)c(OC)c1 (centres undefined)	-7.49*	2.4	·
COc1ccc(CN2CC[C@H]3C=CC[C@@H](C(=O)Nc4ccc(Cl)c(C(F)(F)F)c4)[C@H]3C2=O)cc1OC	0.124	·	·
O=C1/C(=C/Nc2ccc3c(c2)OCO3)CCc2ccccc21	-0.00773	-1.5	-6.15*
SMILES	DAT uptake mod	EphB4 ephrin blk	D1 allo mod
Cc1ccccc1NC1=NC(C)(C)N=C(N)N1	0.0765	2.1	-1.63
CCOC(=O)c1ccc(NC(=O)Nc2ccc3c(c2)OCCO3)cc1	1.4	3.7	-2.4*
CN(C)CC(C)(C)CNS(=O)(=O)CC12CCC(CC1=O)C2(C)C (centres undefined)	0.00493	3.1	·
O=C1C=CC(O)(c2cc(=O)c3c(O)cc(O)cc3o2)C=C1	-0.4	·	·
COc1ccc(CCn2nnc(-c3ccc(NC(C)=O)c(Cl)c3)n2)cc1	-1.97	-6.2	·
Cc1ccccc1CSc1nc2n(n1)C(c1cccs1)C1=C(CCCC1=O)N2 (centres undefined)	0.679	-3.4	·
Cc1cc2nc(-c3cccnc3SCC(=O)NCc3ccco3)[nH]c2cc1C	-1.48	-1.4	-3.88*
CCO[C@H]1OC(C(=O)NCc2nc3ccccc3[nH]2)=C[C@@H](c2ccc3c(c2)OCO3)[C@@H]1CCCO	2.67*	·	·
Cn1c(=O)c2c(SCc3cccc(C(F)(F)F)c3)nc(-c3ccco3)nc2n(C)c1=O	-0.0101	-0.1	-0.24
COC(=O)c1cccc(COC(=O)c2ccc(CS(=O)(=O)c3ccc(C)cc3)cc2)c1	-0.0518	4.8	·
CCCc1cc(=O)[nH]c(SCC(=O)N(CC(C)C)C2CCS(=O)(=O)C2)n1 (centres undefined)	3.07*	2.6	-0.204
C[C@H](C(=O)C=[N+]=[N-])N1C(=O)c2ccccc2C1=O	-7.13*	-5.7	-0.096
CCN(CC)C(=O)Cn1c(=O)n(-c2ccccc2)c(=O)n1CC(=O)N(CC)CC	-9.58*	-8.7	-0.141
CC(C)CCOC(=O)C1C(c2ccccc2)C(C(=O)O)C1c1ccccc1 (centres undefined)	0.918	4.4	·
CCC(C)[C@H](NC(=O)N1CCN(c2cccc(C(F)(F)F)c2)CC1)C(=O)OC (some centres undefined)	3.23*	-1.9	·

Assay outcomes deposited in PubChem by several laboratories.
